For 20 molecules, outcome and AC50 results are on record in PubChem BioAssay (EPA / NIEHS).

Inconclusive results are not listed. Activity calls are given as the source filed them. The calls were made as follows: active = hit-call score of the fitted dose curve at least 0.9, where 1 is the maximum; inconclusive = response in the unintended direction; inactive = score below 0.9.

For experiment [1], the target named is Androgen receptor (Homo sapiens) (UniProt P10275). As to the kind of experiment: ATG_AR_TRANS: Attagene TRANS-FACTORIAL HepG2 Assay for human Androgen Receptor (AR) (AID 2282973). The note with it: HepG2 Attagene TRANS-FACTORIAL AR reporter transcription. In outline:
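Transfected HepG2, 24 h treatment, chimeric NR-Gal4 driving GAL4-UAS reporters. mRNA induction by RT-PCR/capillary electrophoresis fluorescence; DMSO as negative control and baseline.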

Experiment [2] has as its target human Phosphatase and Tensin Homolog (PTEN), PTEN (gene 5728) (UniProt P60484). As to the kind of experiment: NVS_ENZ_hPTEN: NovaScreen (NVS) Enzymatic Assay for human Phosphatase and Tensin Homolog (PTEN) (AID 2283203). In outline: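 Cell-free recombinant human PTEN with fluorescent substrate; product separated by electrophoretic mobility shift and read by fluorescence 1 h after dosing. Primary screen in duplicate at 25 uM, actives followed in concentration series versus DMSO.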

Experiment [3] has as its target human Caspase 2 (CASP2), CASP2 (gene 835) (UniProt P42575). In words: NVS_ENZ_hCASP2: NovaScreen (NVS) Enzymatic Assay for human Caspase 2 (CASP2) (AID 2283135). In outline:
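E. coli-expressed enzyme in a cell-free protease assay, fluorescence read 1 h after dosing. Compounds at 25 uM in duplicate, with concentration-response up to 50 uM for hits; loss of signal against DMSO baseline.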

The target of experiment [4] is human Fibroblast Growth Factor Receptor 1 (FGFR1), FGFR1 (gene 2260) (UniProt P11362). As to the kind of experiment: NVS_ENZ_hFGFR1: NovaScreen (NVS) Enzymatic Assay for human Fibroblast Growth Factor Receptor 1 (FGFR1) (AID 2283159).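 As to AC50: hits lower the signal so potencies describe inhibitors of the kinase.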 Summed up: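 Cell-free recombinant kinase with fluorescent substrate, product separated by electrophoretic mobility shift; read 1 hour after dosing, loss of signal relative to DMSO. Initial screen in duplicate at 25 uM, actives followed in concentration series.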
Chain of human Fibroblast Growth Factor Receptor 1 (FGFR1), FGFR1 (gene 2260) (P11362 whole entry, looked up): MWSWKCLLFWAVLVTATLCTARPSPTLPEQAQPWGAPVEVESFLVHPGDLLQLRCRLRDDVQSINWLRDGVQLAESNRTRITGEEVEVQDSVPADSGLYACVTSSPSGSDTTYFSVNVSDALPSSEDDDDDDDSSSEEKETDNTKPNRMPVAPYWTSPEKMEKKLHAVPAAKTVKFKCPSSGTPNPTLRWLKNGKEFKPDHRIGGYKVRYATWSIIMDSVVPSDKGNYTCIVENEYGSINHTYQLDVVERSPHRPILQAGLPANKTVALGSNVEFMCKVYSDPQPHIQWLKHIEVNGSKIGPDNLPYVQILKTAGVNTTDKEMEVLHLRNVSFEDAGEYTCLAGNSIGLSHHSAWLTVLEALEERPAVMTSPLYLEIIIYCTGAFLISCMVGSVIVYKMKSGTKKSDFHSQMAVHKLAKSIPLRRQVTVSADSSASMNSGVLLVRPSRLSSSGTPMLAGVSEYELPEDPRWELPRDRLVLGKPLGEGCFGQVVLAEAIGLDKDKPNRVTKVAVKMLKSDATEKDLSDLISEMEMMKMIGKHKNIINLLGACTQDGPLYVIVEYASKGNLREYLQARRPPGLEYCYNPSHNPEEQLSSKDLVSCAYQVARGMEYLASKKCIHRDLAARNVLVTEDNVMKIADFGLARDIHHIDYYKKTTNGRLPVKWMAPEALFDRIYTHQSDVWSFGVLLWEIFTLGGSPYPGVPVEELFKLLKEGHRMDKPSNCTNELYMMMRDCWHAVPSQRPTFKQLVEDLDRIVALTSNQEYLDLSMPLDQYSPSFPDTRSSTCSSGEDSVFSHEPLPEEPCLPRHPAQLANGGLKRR

Experiment [5] deals with human Protein Tyrosine Phosphatase Receptor Type C (PTPRC), PTPRC (gene 5788) (UniProt P08575). In words: NVS_ENZ_hPTPRC: NovaScreen (NVS) Enzymatic Assay for human Protein Tyrosine Phosphatase Receptor Type C (PTPRC) (AID 2283212). Summed up:
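Yeast-extracted human PTPRC used in a cell-free colorimetric enzyme activity read-out, 1 h after dosing. Primary screen in duplicate at 25 uM; actives rerun in concentration-response up to 50 uM, DMSO as baseline.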

The target in experiment [6] is Voltage-dependent N-type calcium channel subunit alpha-1B (Rattus norvegicus) (UniProt Q02294). In words: NVS_IC_rCaChN: NovaScreen (NVS) Ion Channel Assay for rat Calcium Channel, Type N (CaChN) (AID 2283317).
Experiment [7] deals with rat Acetylcholinesterase (AChE), Ache (gene 83817) (UniProt P37136). As to the kind of experiment: NVS_ENZ_rAChE: NovaScreen (NVS) Enzymatic Assay for rat Acetylcholinesterase (AChE) (AID 2283233). Summed up: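 Rat brain membrane acetylcholinesterase activity measured colorimetrically 0.33 h after compound addition, loss of signal relative to DMSO. Primary screen in duplicate at 25 uM; actives re-run as concentration-response with 50 uM top concentration.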

For experiment [8], the target named is human Aurora Kinase A - serine/threonine-protein Kinase 6 (AurA), AURKA (gene 6790) (UniProt O14965). In words: NVS_ENZ_hAurA: NovaScreen (NVS) Enzymatic Assay for human Aurora Kinase A - serine/threonine-protein Kinase 6 (AurA) (AID 2283142). Summed up:
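Cell-free enzymatic assay with human Aurora A, 1 hour after dosing. Fluorescent substrate turnover detected after electrophoretic mobility shift separation of substrate and product. Screened at 25 uM, actives retested in concentration-response up to 50 uM.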

Experiment [9] has as its system rat Monoamine Oxidase, MAO-A, Peripheral (MAOAP), gene 29253. As to the kind of experiment: NVS_ENZ_rMAOAP: NovaScreen (NVS) Enzymatic Assay for rat Monoamine Oxidase, MAO-A, Peripheral (MAOAP) (AID 2283237). Summed up: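 Rat liver mitochondrial membranes served as the MAO-A source, with enzyme activity measured by radiometric scintillation counting 1.17 hours after dosing. Loss of signal was fitted against DMSO; primary screen used 25 uM in duplicate, follow-up used concentration series.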

Experiment [10] addresses rat Monoamine Oxidase, MAO-B, Central (MAOBC), Maob (gene 25750) (UniProt P19643). As to the kind of experiment: NVS_ENZ_rMAOBC: NovaScreen (NVS) Enzymatic Assay for rat Monoamine Oxidase, MAO-B, Central (MAOBC) (AID 2283238). In outline:
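Rat brain tissue extract served as the cell-free MAO-B source; enzyme activity was read by scintillation counting 1.17 hours after compound addition. Loss of signal versus DMSO baseline was fitted; primary single-concentration screen at 25 uM, follow-up concentration-response up to 50 uM.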

For experiment [11], the system named is rat Monoamine Oxidase, MAO-A, Central (MAOAC), gene 29253. As to the kind of experiment: NVS_ENZ_rMAOAC: NovaScreen (NVS) Enzymatic Assay for rat Monoamine Oxidase, MAO-A, Central (MAOAC) (AID 2283243).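 Also: potency refers to inhibition seen as signal drop below DMSO baseline.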 In outline: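 Steps: rat brain protein extract dosed with test chemical (25 uM, duplicate, primary); incubated 1.5 h; radiolabelled product separated from substrate and counted. Signal loss versus DMSO scored as inhibition.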

The target of experiment [12] is human MET Proto-Oncogene, Receptor Tyrosine Kinase (MET), MET (gene 4233) (UniProt P08581). As to the kind of experiment: NVS_ENZ_hMet: NovaScreen (NVS) Enzymatic Assay for human MET Proto-Oncogene, Receptor Tyrosine Kinase (MET) (AID 2283180). Summed up: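 Cell-free MET kinase assay using recombinant protein and fluorescent substrate, with mobility-shift separation; read 1 h after dosing. Primary duplicate at 25 uM; actives in singleton concentration-response to 50 uM maximum. Signal loss versus DMSO.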

A further experiment concerns the target Caspase-1 (Homo sapiens) (UniProt P29466). In words: NVS_ENZ_hCASP1: NovaScreen (NVS) Enzymatic Assay for human Caspase 1 (CASP1) (AID 2283132). Summed up:
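Cell-free enzymatic assay with E. coli-expressed recombinant protein; fluorescence intensity read 1 hour after dosing. Single-concentration duplicate screen at 25 uM, then concentration-response up to 50 uM; activity fitted relative to DMSO, loss of signal meaning inhibition.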

The target of experiment [13] is rat Monoamine Oxidase, MAO-B, Peripheral (MAOBP), Maob (gene 25750) (UniProt P19643). As to the kind of experiment: NVS_ENZ_rMAOBP: NovaScreen (NVS) Enzymatic Assay for rat Monoamine Oxidase, MAO-B, Peripheral (MAOBP) (AID 2283242).
Chain of rat Monoamine Oxidase, MAO-B, Peripheral (MAOBP), Maob (gene 25750) (P19643 whole entry, looked up): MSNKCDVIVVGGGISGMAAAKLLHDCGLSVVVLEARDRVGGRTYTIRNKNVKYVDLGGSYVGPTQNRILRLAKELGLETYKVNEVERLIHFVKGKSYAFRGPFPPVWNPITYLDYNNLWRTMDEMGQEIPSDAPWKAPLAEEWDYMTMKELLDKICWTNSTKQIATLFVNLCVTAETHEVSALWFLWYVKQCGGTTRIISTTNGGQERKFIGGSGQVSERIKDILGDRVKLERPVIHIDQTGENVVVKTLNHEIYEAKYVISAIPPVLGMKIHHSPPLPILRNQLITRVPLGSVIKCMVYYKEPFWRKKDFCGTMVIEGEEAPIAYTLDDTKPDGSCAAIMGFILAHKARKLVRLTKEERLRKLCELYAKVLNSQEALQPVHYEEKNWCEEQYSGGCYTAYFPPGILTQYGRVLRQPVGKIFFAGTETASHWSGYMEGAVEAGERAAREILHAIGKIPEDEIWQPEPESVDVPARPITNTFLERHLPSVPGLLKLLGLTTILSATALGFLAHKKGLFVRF
The target in experiment [14] is rat Oxytocin Receptor (OXT), Oxtr (gene 25342) (UniProt P70536). As to the kind of experiment: NVS_GPCR_rOXT: NovaScreen (NVS) G Protein-Coupled Receptor Assay for rat Oxytocin Receptor (OXT) (AID 2283330). In outline:
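Radioligand displacement on rat uterine membranes, 1 h incubation, filter-based scintillation counting. Chemicals were screened in duplicate at 25 uM, and those passing threshold were retested in concentration-response up to 50 uM. Loss of binding was fitted versus DMSO.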

Experiment [15] deals with rat Adenylate Cyclase, Forskolin Stimulated, Adcy5 (gene 64532) (UniProt Q04400). As to the kind of experiment: NVS_ENZ_rACFSKBinding: NovaScreen (NVS) Enzymatic Assay for rat Adenylate Cyclase, Forskolin Stimulated (AID 2283232). Summed up: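 Rat forebrain membrane preparation, cell-free, read 1 h after dosing by filter-based scintillation counting. Primary screen in duplicate at 25 uM; actives (e.g. ≥30% inhibition) rerun in concentration-response up to 50 uM; fit versus DMSO.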

For experiment [16], the target named is rat Corticotropin Releasing Factor Receptor (CRF), Crhr1 (gene 58959) (UniProt P35353). In words: NVS_GPCR_rCRF: NovaScreen (NVS) G Protein-Coupled Receptor Assay for rat Corticotropin Releasing Factor Receptor (CRF) (AID 2283300). In outline: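 Rat cortical membranes used as receptor source in a radioligand competitive displacement binding assay; scintillation read 2 h after dosing. Primary screen run in duplicate at 25 uM; loss of signal versus DMSO baseline indicates binding.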

The target of experiment [17] is human Raf-1 Proto-Oncogene, serine/threonine Kinase (RAF1), RAF1 (gene 5894) (UniProt P04049). In words: NVS_ENZ_hRAF1: NovaScreen (NVS) Enzymatic Assay for human Raf-1 Proto-Oncogene, serine/threonine Kinase (RAF1) (AID 2283216). In outline:
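Cell-free recombinant kinase with specific fluorescent substrate, product separated by electrophoretic mobility shift; read 1 h after dosing. Primary screen at 25 uM in duplicate; hits then run in concentration-response up to 50 uM, fitted as loss of signal versus DMSO.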

In experiment [18] the target is bovine Gamma-Aminobutyric Acid Type A Receptor BDZ, alpha 1 site (GABARa1), GABRA1 (gene 780973) (UniProt P08219). In words: NVS_LGIC_bGABARa1: NovaScreen (NVS) Ligand-Gated Ion Channel Assay for bovine Gamma-Aminobutyric Acid Type A Receptor BDZ, alpha 1 site (GABARa1) (AID 2283321). In outline: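 Radioligand competition binding on bovine cortical membranes, 0.75 h, filter-based scintillation counting. Primary single concentration 25 uM in duplicate; actives rerun in concentration-response to 50 uM max. Loss of signal fitted versus DMSO.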

Experiment [19] concerns the target Bile acid receptor (Homo sapiens) (UniProt Q96RI1). As to the kind of experiment: NVS_NR_hFXR_Agonist: NovaScreen (NVS) Nuclear Receptor Binding Assay for human Farnesoid X Receptor Agonism (FXR) (AID 2283347). Summed up: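 Cell-free TR-FRET binding assay with extracted human FXR protein, agonist format, read 1 h after dosing. Primary screen at 25 uM single concentration in duplicate, actives retested in concentration series; gain of signal versus DMSO.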

Usually AC50 stands for the concentration giving half of the maximal activity seen.

Chain of human Phosphatase and Tensin Homolog (PTEN), PTEN (gene 5728) (P60484 whole entry, looked up): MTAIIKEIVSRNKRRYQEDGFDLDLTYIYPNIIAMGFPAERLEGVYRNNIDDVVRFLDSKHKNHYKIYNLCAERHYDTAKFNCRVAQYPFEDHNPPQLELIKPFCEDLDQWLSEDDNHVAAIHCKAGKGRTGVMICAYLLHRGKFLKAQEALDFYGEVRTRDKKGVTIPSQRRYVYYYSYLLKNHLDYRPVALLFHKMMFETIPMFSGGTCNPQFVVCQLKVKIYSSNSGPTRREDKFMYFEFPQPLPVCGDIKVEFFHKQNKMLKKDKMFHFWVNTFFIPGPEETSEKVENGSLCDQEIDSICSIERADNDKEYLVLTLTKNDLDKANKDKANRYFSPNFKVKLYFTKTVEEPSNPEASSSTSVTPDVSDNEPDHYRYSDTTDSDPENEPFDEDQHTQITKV
Chain of rat Monoamine Oxidase, MAO-B, Central (MAOBC), Maob (gene 25750) (P19643 whole entry, looked up): as the sequence (P19643 whole entry, looked up) above
Chain of Androgen receptor (Homo sapiens) (P10275 whole entry, looked up, the tested form may be a part): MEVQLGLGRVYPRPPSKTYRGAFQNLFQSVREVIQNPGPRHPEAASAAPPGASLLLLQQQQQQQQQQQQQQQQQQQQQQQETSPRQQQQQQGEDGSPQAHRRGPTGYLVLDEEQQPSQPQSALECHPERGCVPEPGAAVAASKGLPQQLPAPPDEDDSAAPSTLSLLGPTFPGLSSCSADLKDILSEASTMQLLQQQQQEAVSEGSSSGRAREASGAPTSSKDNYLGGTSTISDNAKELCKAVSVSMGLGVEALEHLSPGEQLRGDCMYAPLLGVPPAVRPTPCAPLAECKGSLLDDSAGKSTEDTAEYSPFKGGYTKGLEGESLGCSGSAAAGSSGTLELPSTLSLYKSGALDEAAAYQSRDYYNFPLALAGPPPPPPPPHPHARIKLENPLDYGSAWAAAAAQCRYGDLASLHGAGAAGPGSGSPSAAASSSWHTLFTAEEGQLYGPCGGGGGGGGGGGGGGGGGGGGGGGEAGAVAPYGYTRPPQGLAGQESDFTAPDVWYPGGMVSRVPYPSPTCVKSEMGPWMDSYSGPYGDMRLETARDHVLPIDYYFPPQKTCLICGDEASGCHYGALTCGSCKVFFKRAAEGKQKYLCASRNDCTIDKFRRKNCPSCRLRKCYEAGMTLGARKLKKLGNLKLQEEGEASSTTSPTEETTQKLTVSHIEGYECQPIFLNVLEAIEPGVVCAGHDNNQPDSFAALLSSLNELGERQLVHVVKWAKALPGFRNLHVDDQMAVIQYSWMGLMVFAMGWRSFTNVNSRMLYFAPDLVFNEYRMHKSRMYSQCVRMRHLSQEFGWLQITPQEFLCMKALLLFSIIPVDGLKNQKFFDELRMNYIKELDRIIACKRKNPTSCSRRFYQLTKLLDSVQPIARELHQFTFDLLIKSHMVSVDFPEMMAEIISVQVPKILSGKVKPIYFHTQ
Chain of human Protein Tyrosine Phosphatase Receptor Type C (PTPRC), PTPRC (gene 5788) (P08575 whole entry, looked up): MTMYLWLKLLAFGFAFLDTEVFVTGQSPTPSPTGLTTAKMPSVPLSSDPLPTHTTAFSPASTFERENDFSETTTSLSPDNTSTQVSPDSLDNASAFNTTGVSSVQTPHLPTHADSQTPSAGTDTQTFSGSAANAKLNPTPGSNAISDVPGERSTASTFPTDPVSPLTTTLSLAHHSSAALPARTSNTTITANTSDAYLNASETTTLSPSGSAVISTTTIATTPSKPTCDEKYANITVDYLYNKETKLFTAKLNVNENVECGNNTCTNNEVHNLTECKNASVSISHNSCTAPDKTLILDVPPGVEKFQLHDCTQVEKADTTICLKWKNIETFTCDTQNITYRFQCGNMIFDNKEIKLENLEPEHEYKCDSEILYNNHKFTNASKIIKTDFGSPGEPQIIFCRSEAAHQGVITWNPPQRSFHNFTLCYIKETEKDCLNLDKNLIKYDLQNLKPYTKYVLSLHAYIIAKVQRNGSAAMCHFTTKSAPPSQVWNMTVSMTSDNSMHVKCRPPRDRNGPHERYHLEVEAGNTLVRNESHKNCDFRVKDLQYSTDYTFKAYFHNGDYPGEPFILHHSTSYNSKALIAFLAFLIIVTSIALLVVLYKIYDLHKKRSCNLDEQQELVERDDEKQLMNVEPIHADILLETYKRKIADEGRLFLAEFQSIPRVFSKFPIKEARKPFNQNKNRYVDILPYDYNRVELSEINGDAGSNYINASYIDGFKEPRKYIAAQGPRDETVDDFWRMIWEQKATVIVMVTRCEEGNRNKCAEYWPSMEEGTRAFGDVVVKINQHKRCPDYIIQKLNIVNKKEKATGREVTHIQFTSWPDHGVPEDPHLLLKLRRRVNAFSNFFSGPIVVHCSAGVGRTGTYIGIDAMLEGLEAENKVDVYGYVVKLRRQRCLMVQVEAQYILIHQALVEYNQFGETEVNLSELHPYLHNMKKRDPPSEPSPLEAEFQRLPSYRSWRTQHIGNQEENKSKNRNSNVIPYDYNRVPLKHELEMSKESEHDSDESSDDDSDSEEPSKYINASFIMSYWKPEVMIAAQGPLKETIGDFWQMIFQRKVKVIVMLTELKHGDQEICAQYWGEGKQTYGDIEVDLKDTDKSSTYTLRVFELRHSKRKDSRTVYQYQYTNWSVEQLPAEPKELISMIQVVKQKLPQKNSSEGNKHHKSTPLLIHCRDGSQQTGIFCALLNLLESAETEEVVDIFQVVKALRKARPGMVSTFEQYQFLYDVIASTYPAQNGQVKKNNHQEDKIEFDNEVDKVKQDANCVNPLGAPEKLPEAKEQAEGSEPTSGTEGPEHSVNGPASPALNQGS
Chain of human Caspase 2 (CASP2), CASP2 (gene 835) (P42575 whole entry, looked up): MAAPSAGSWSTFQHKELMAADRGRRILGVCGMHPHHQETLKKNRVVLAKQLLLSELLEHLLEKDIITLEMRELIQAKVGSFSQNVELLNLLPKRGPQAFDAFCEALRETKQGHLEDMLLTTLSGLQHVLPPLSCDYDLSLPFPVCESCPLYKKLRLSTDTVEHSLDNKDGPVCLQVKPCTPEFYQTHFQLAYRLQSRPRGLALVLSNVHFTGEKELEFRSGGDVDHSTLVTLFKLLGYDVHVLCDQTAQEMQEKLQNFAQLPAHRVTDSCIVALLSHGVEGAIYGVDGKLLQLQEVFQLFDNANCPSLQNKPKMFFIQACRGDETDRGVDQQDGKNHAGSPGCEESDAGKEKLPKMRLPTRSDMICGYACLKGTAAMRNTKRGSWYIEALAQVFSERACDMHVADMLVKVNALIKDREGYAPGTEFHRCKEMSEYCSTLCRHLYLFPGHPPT
Chain of human Aurora Kinase A - serine/threonine-protein Kinase 6 (AurA), AURKA (gene 6790) (O14965 whole entry, looked up): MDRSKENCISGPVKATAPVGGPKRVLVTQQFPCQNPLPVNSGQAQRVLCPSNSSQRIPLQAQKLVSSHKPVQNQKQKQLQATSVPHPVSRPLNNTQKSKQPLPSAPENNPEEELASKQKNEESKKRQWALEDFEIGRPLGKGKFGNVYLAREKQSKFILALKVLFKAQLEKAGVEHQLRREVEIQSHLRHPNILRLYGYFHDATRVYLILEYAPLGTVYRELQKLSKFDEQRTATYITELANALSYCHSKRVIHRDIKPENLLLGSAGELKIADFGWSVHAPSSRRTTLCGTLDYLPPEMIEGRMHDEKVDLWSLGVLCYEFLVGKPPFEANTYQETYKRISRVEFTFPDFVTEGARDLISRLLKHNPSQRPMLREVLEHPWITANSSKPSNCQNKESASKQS

Consider `O=C(O)C[C@H](O)C[C@H](O)/C=C/c1c(C2CC2)nc2ccccc2c1-c1ccc(F)cc1`, for which the result in [1] was inactive. Moreover, the AC50 in experiment [2] is 0.161 µM (active).
Consider `O=C(O)Cn1c(=O)n(Cc2ccc(Br)cc2F)c(=O)c2ccc(Cl)cc21`, for which the result in [1], in experiment [3], in experiment [4], in experiment [5] and in experiment [6] was inactive.
For `Clc1cc(Cl)c(-c2c(Cl)c(Cl)cc(Cl)c2Cl)cc1Cl`, the result in experiment [1] was inactive. Moreover, the AC50 in [2] is 12.5 µM (active).
For the molecule `CCCCCCCCN(C)CCCCCCCC`, the outcome in experiment [1] was inactive. Also, in experiment [4], the AC50 is 36.1 µM (active).
Regarding `O=Cc1ccccc1C=O`, the result in [1], in experiment [7] and in [6] was inactive. In addition, in experiment [5], the AC50 was 17.7 µM (active).
`CC1(C)[C@H](C(=O)OCc2cccc(Oc3ccccc3)c2)[C@@H]1C=C(Cl)Cl`: the molecule was classed as inactive in [1]. Besides, the AC50 in [2] is 15.7 µM (active).
As to `CC(C)=CCCC(C)O` (configuration not stated), the molecule was called inactive in experiment [1] and in experiment [2].
`Oc1ccc2ccccc2c1`: the call in [1] was inactive. The AC50 in experiment [8] is 36.6 µM (active); in [9], 12.9 µM (active); in experiment [10] it was 14.4 µM (active); in [11], 10.2 µM (active).
Turning to `O=C(O)Cc1ccccc1Nc1c(Cl)cccc1Cl`, the call in [1] and in experiment [5] was inactive.
As for `CCOCCOCCO`, the outcome in [1], in [12] and in experiment [10] was inactive.
For `CCOc1cccc(-n2cc(C(=O)N3CCN(c4cc(C(=O)O)c5ccccc5c4)CC3)nc2-c2ccc(C)cc2)c1`, the molecule was called inactive (in experiment [1]; with Caspase-1 (Homo sapiens)).
Turning to `O=C(O)c1ccccc1C(=O)OCc1ccccc1`, the outcome in experiment [1] and in experiment [3] was inactive.
For `O[Si](c1ccccc1)(c1ccccc1)c1ccccc1`, the outcome in experiment [1] was inactive. Also, the AC50 in [2] is 10.6 µM (active).
On to `COc1ccc(S(=O)(=O)N2C(=O)[C@@](c3ccccc3OC)(N3C[C@H](O)C[C@H]3C(=O)N(C)C)c3cc(Cl)ccc32)c(OC)c1`, for which the call in experiment [1], in experiment [10] and in [13] was inactive. Moreover, the AC50 in [14] was 0.0663 µM (active).
For `CCOc1ccc2c(c1)C(C)=CC(C)(C)N2`, the result in experiment [1], in experiment [3] and in experiment [4] was inactive. The AC50 in experiment [5] is 8.36 µM (active); in experiment [11] it was 16.6 µM (active).
Turning to `CCN(CC)C(=S)SSC(=S)N(CC)CC`, the molecule was classed as inactive in experiment [1] and in [16]. The AC50 in experiment [15] is 6.29 µM (active).
In the case of `CCCCCCc1ccc(O)cc1O`, the outcome in experiment [1] was inactive. Also, the AC50 in experiment [9] was 25 µM (active).
With `CCc1cccc(CC)c1`, the call in experiment [1] and in [2] was inactive.
`CCOC(=O)COc1cc(-n2ncc(C(F)(F)F)c(C)c2=O)c(F)cc1Cl`: the molecule was called inactive in experiment [1] and in experiment [17].
As to `CCCCOC(=O)c1ccc(O)cc1`, the result in experiment [1], in experiment [3] and in experiment [19] was inactive. The AC50 in [18] is 35.1 µM (active).
